SENP6 inh: blocks the human protease SENP6 | AID 2599 | Recombinant SENP6 catalytic domain, aminoluciferin luminescence | inhibition, % at 10 µM | Q9GZR1 | 1.8% of 330,000 active;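 active = inhibition above about 50% at the single tested dose, limit read from the data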;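 also: plate controls were DMSO wells with enzyme for no effect and DMSO wells lacking enzyme for full effect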
HSP90 refold inh: inhibitors of HSP90 luciferase refolding in rabbit reticulocyte lysate. luciferase refolding luminescence, 3 h. inhibition, % at 5.6 µM. 0.91% of 290,000 active. AID 1789;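 active = inhibition above the screen-wide mean plus 3 SD, computed separately per campaign, cut at about 16% in these data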;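 also: 0% = DMSO wells and 100% = 60 µM geldanamycin wells; inhibitors lower the luminescence because luciferase stays unfolded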
SENP8 block-1: blocks the human protease SENP8 | Q96LD8 | purified SENP8, Z-RLRGG-aminoluciferin cleavage, luminescence | inhibition, % at 10 µM | 1.2% of 330,000 active | AID 2540; in the data active = inhibition above about 50%
Target sequence (Q96LD8 whole entry, looked up): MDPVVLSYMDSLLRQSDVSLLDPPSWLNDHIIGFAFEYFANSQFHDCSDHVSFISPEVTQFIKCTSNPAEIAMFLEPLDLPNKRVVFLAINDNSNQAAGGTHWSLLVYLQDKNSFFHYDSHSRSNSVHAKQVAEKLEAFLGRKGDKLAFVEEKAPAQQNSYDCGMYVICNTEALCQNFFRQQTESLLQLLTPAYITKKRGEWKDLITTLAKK
SENP8 block-2: SENP8 (human) protease inhibition. recombinant SENP8, Nedd8 substrate fluorescence. 0.64% of 360,000 active. Q96LD8. inhibition, % at 20 µM; in the data active = inhibition mostly above about 40%, no sharp cut-off; inactive = mostly below about 27%
SENP7 block: SENP7 protease inhibition. Q9BQF6. recombinant SENP7, Z-RLRGG-aminoluciferin luminescence, 40 min. inhibition, % at 5 µM. 1.5% of 330,000 active;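 active = inhibition above about 50% at the single test dose, limit read from the data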;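 also: plate controls were DMSO with enzyme for no effect and no enzyme buffer wells for full effect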
Target sequence (Q9BQF6 706-1050 limits assumed): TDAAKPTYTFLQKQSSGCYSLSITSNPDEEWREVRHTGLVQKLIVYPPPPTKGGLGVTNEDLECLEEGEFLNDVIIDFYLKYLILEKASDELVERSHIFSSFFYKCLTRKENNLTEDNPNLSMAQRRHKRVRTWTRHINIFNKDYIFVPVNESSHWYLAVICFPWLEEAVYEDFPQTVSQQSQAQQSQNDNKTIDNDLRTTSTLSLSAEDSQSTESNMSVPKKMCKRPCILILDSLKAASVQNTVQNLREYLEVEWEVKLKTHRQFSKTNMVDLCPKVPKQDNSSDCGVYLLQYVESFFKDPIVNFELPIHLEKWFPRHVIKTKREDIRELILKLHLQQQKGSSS
SENP8 inh conf: SENP8 (human) inhibition, single concentration confirmation; purified SENP8, Nedd8-AMC/pro-Nedd8 cleavage fluorescence, 30 min; 15% of 1,400 active; shares compounds with SENP8 block-2; inhibition, % at 25 µM; in the data active = inhibition mostly above about 39%, no sharp cut-off; inactive = mostly below about 34%
* marks the source's active call; other numbers are inactive results. An excerpt weighted towards active compounds, which were near 2.7% of everything screened.

Screening Clc1ss/c(=N\c2ccccn2)c1Cl returned SENP6 inh 15.3, HSP90 refold inh 1.9, SENP8 block-1 -2.6, SENP8 block-2 48.6*, SENP7 block 13.1 and SENP8 inh conf 29.2.
Cc1ccc(C2=C(O)c3ccccc3C(=O)C2=O)cc1 was read as SENP6 inh 11.1, HSP90 refold inh 0.6, SENP8 block-1 -6.6, SENP8 block-2 10.5 and SENP7 block -2.0.
O=C(COC(=O)c1ccc([N+](=O)[O-])o1)NCc1ccc2c(c1)OCO2 was read as SENP6 inh 20.0, SENP8 block-1 5.7, SENP8 block-2 41.2*, SENP7 block -1.5 and SENP8 inh conf 76.1*.
Cc1ccc(S(=O)(=O)N2CCCN(Cc3nc4ccccc4c(=O)[nH]3)CC2)cc1 was read as SENP6 inh -12.9, SENP8 block-1 -2.9, SENP8 block-2 -7.5 and SENP7 block -15.8.
O=C(CSc1nnc(COc2cccc3cccnc23)o1)c1ccc(F)cc1 was read as SENP6 inh -3.1, HSP90 refold inh -0.4, SENP8 block-1 9.3, SENP8 block-2 -1.3 and SENP7 block 6.0.
Screening Cc1ccc(C(=O)N2C(=S)C(c3ccc(F)cc3)=NC23CCN(C)CC3)cc1 returned SENP6 inh -5.7, HSP90 refold inh -4.0, SENP8 block-1 -18.4, SENP8 block-2 66.0*, SENP7 block -0.3 and SENP8 inh conf 58.2*.
For COc1cc2c(cc1OC)C(=O)N(C)CC2 the results were SENP6 inh 2.8, HSP90 refold inh -0.8, SENP8 block-1 -0.9, SENP8 block-2 41.8*, SENP7 block 5.2 and SENP8 inh conf 2.7.
Screening Cc1ccccc1S(=O)(=O)N(C)C[C@H]1OCc2cnnn2CCCC(=O)N([C@@H](C)CO)C[C@H]1C returned SENP8 block-2 8.1.
O=[N+]([O-])c1cc([N+](=O)[O-])c2n[nH]c(-c3ccccc3)c2c1 was read as SENP6 inh -10.8, HSP90 refold inh -2.6, SENP8 block-1 6.2, SENP8 block-2 35.1*, SENP7 block 4.9 and SENP8 inh conf 7.7.
For O=C(Nc1ccc(N2CCCCC2)cc1)c1ccc2ccccc2n1 the results were SENP6 inh 38.1, HSP90 refold inh -3.2, SENP8 block-1 31.0, SENP8 block-2 40.2*, SENP7 block 39.0 and SENP8 inh conf 15.4.
Cc1ccccc1OCCn1cc(C(=O)O)c2ccccc21 was read as SENP6 inh -2.0, HSP90 refold inh -1.1, SENP8 block-1 -1.8, SENP8 block-2 11.9 and SENP7 block 3.6.
O=C(Nc1ccc(Br)cc1)c1ccc(N2C(=O)C3CC=C(Cl)CC3C2=O)cc1 (configuration not stated) was read as SENP6 inh -7.4, HSP90 refold inh -0.1, SENP8 block-1 -4.7, SENP8 block-2 -0.7 and SENP7 block 0.6.
`COC(=O)c1ccc(NC(=O)CN(c2ccc(OC)cc2)S(C)(=O)=O)cc1` gave SENP6 inh 1.9, HSP90 refold inh 0.4, SENP8 block-1 1.8, SENP8 block-2 41.0*, SENP7 block 7.6 and SENP8 inh conf 17.3.
Screening CCC(=O)N(CC)Cc1cc(=O)[nH]c2ccccc12 returned SENP6 inh 4.5, HSP90 refold inh 4.9, SENP8 block-1 -2.9, SENP8 block-2 -3.9 and SENP7 block -7.1.
`O=C(COc1ccccc1)N1CCN(C(=O)c2cccc(F)c2)CC1` gave SENP6 inh -12.2, HSP90 refold inh -4.1, SENP8 block-1 1.6, SENP8 block-2 40.6*, SENP7 block 8.3 and SENP8 inh conf 35.8.
`O=C(O)CSc1c2c(nc3cc(C(=O)Nc4cccc(C(F)(F)F)c4)ccc13)CCC2` gave SENP6 inh 12.8, HSP90 refold inh -3.5, SENP8 block-1 0.9, SENP8 block-2 -9.7 and SENP7 block 7.1.
For CCOC(=O)c1ccc(NC(=O)Nc2cc(C)on2)cc1 the results were SENP6 inh -6.5, HSP90 refold inh -5.6, SENP8 block-1 -11.8, SENP8 block-2 8.8 and SENP7 block -1.4.
S=C(NNc1cccc(Cl)c1)NC1CCCCC1 was read as SENP6 inh 0.1, HSP90 refold inh 2.9, SENP8 block-1 -4.9, SENP8 block-2 49.0*, SENP7 block -7.3 and SENP8 inh conf 20.8.
Screening COc1ccc(N2CC(C(=O)N[C@@H](C)C(=O)N[C@H](CO)c3ccccc3)CC2=O)cc1 (some centres not stated) returned SENP6 inh -8.9, HSP90 refold inh -2.5, SENP8 block-1 0.6, SENP8 block-2 53.1*, SENP7 block 0.9 and SENP8 inh conf 13.1.
`COc1ccc(CCn2nnnc2C(CC(C)C)N2CCN(c3ncccn3)CC2)cc1OC` (configuration not stated) gave SENP6 inh 2.2, HSP90 refold inh 1.6, SENP8 block-1 3.7, SENP8 block-2 42.8*, SENP7 block 1.0 and SENP8 inh conf 8.4.
Cc1cc(NC(=O)c2ccc([N+](=O)[O-])cc2)n(CCC#N)n1 was read as SENP6 inh 0.8, HSP90 refold inh -1.4, SENP8 block-1 2.5, SENP8 block-2 17.2 and SENP7 block 0.9.
For COc1ccc(S(=O)(=O)N2CCSC2c2ccc(OC)c(OC)c2)cc1 (configuration not stated) the results were SENP6 inh -7.2, HSP90 refold inh -0.7, SENP8 block-1 -5.6, SENP8 block-2 50.2*, SENP7 block -2.6 and SENP8 inh conf 15.7.
Screening COc1ccc(-c2sc3cc(OC)c(OC)cc3c2C#CCO)cc1 returned SENP6 inh 12.2, SENP8 block-1 1.5, SENP8 block-2 -359.7 and SENP7 block 6.1.
CCn1c(C)nc2cc(C(=O)NNS(=O)(=O)c3ccccc3F)ccc21 was read as SENP6 inh -12.3, HSP90 refold inh 0.3, SENP8 block-1 5.4, SENP8 block-2 42.4*, SENP7 block -1.5 and SENP8 inh conf -8.1.
Screening CCc1ccc(N2C(=O)C(Cl)=C(N3CCCCCC3)C2=O)cc1 returned SENP6 inh 21.3, HSP90 refold inh 2.7, SENP8 block-1 -2.9, SENP8 block-2 20.7 and SENP7 block 3.5.
For CN(C)S(=O)(=O)c1cccc(NC(=O)CCNC(=O)Nc2ccccc2)c1 the results were SENP6 inh -4.1, SENP8 block-1 -3.6, SENP8 block-2 42.2*, SENP7 block 4.9 and SENP8 inh conf 8.4.
For O=C(N/N=C/c1ccncc1)c1cccc(N/N=C/c2ccncc2)c1 the results were SENP6 inh 0.1, HSP90 refold inh 11.1, SENP8 block-1 -12.5, SENP8 block-2 1.7 and SENP7 block -0.6.
`O=C1CC(c2ccc(O)cc2)Oc2cc(O)ccc21` (configuration not stated) gave SENP6 inh 10.5, SENP8 block-1 15.2, SENP8 block-2 51.1*, SENP7 block 7.6 and SENP8 inh conf -14.4.
Screening CCC(C)N(C(=O)c1csnn1)C(C(=O)NCc1ccc(F)cc1)c1ccccc1F (configuration not stated) returned SENP6 inh -10.3, HSP90 refold inh -0.7, SENP8 block-1 -6.2, SENP8 block-2 5.7 and SENP7 block -10.3.
For N#C/C(=N/Nc1ccc([N+](=O)[O-])cc1)C(=N)N1CCCCC1 the results were HSP90 refold inh 0.5 and SENP8 block-2 29.8.
